Structures are written as SMILES. This is part of a sample that, as a whole, favours compounds with a hit. Of some 83,000 tested, about 20% had one in any assay.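 Cells were grown in 96-well plates and exposed to the test compound at a single concentration for 48 hours; results are reported as percent growth, with values below 10 considered active.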 Values without a mark were called inactive. Activity calls are given as the source filed them.

For this assay, the system named is MDA-MB-468 breast. The assay can be described thus: NCI-60 one-dose screen, 48 h (100 = growth as untreated, 0 = no growth, -100 = all killed). Conditions: 10 µM unless noted.
`CCOC(=O)CSc1nc2sc3c(c2c(=O)n1-c1ccc([N+](=O)[O-])cc1)CCCCC3`: the growth was 56.6%. Take `CCN(CC)CC(=O)Nc1ccc2ncnc(Nc3ccc(Oc4cccc(F)c4)c(Cl)c3)c2c1`: the growth is 13.6%. Next, `Cc1nc2sc(C(=O)Nc3ccccc3Cl)c(N)c2cc1C(C)O` (stereo not given): 70.1%; `CCCCOC(=O)c1ccc(C(C)C)cc1`: 100%; `COc1ccc(Oc2ccc(/C=N/NC(=O)CSc3nc4ccccc4c(=O)n3-c3ccc(Cl)cc3)cc2)cc1`: 66.8%. As to `Cc1cccc(C)c1-c1cc(Cc2ccc(Cl)cc2)c(=O)[nH]n1`, the growth is 96.9%. For `Cc1ccc(C2=N[C@H]3CCC[C@@H]3N(c3ccccc3)C(C(Cl)Cl)=N2)cc1`, the growth is 116%.

Take `O=C1/C(=C/c2ccc(O)cc2)COc2ccc(O)c(O)c21`: the growth was -2.18% (active). To `CCN(CC)CCOc1ccc(/C(=C(\C)Cc2ccc(OC)cc2)c2ccc(O)cc2)cc1` belongs -18.7% (active). Consider `Cn1cc(-c2csc(-c3ccccc3)n2)c2cccnc21`, for which the growth was -34% [100 µM] (active). To `CC[C@@H](C)OC(=O)c1nn(C(C)=O)c2ccccc12` belongs 82.4%; to `O=C(/C=C/c1cccnc1)c1ccccc1`, 99.2%.

For the compound `O=C(Nc1ccccc1OC(=O)c1ccccc1)c1ccccc1`, the growth was 59%. Next, `CC[C@@H](C(=O)[C@H](C)[C@H](O)[C@@H](C)[C@H]1O[C@H]([C@@H](CC)C(=O)O)CC[C@H]1C)C1O[C@]2(C=C[C@@H](O)[C@]3(CC[C@@](C)([C@H]4CC[C@](O)(CC)[C@H](C)O4)O3)O2)[C@H](C)C[C@@H]1C` (stereo not given in full): 0.843% (active); `CCNCc1c(-c2cccc(OC(F)(F)F)c2)[nH]c2ccc(N3CCCC3)cc2c1=O`: 36.6%; `CN(C)CCCOc1ccccc1NC1=C(Cl)C(=O)C(Nc2ccccc2OCCCN(C)C)=C(Cl)C1=O`: -60.6% (active). To `CCN1CCC(CCOC)(CN2c3ccccc3Sc3ccc(Cl)cc32)C1` (stereo not given) belongs 16.9%; to `C=C1C(=O)O[C@H]2[C@H]1CC/C(COC(=O)NCCCCNC(=O)OC/C1=C/CC[C@@]3(C)O[C@H]3[C@H]3OC(=O)C(=C)[C@@H]3CC1)=C\CC[C@@]1(C)O[C@@H]21`, -14.8% (active); to `N#Cc1nn(-c2ccccn2)c(N)c1C#N`, 116%. In the case of `C[C@@]1(C(=O)Nc2ccc(F)nc2)CCCN1c1nc(Nc2cc(C3CC3)[nH]n2)c2cccn2n1`, the growth was 13.1%. To `COc1cc(C(=O)/C=C/c2c(C(F)(F)F)nc3sccn23)cc(OC)c1OC` belongs -53.4% (active). As for `O=Cc1ccc2nc(C(Cl)(Cl)Cl)ccc2c1`, the growth was 95.2%. Next, `CCCCCCCCCCCCCCCCCC1OCC(COC(=O)O[C@]2(CC)C(=O)OCc3c2cc2n(c3=O)Cc3cc4ccccc4nc3-2)O1` (stereo not given in full): 69.9%.

Regarding `N=c1nc(N)ncn1-c1ccccc1`, the growth was 113%. Consider `Fc1ccc2[nH]c3c(NCCCN4CCOCC4)ncnc3c2c1`, for which the growth was 73.2%. To `Fc1ccccc1/C=C(/C1=NCCN1)n1cnc2ccccc21` belongs 98.1%; to `COc1cc(/C=C/C(=O)c2ccc(NC(=O)CSc3nnc(-c4cc(OC)c(OC)c(OC)c4)n3-c3ccccc3)cc2)cc(OC)c1OC`, 9.24% (active); to `Ic1ccccc1I`, 98.9%.

For `C[C@]12O[C@H]1[C@H](O)c1c(cc(O)c3c1C(=O)c1cccc(O)c1-3)C2=O`, the growth was 83.3%. Next, `Cc1cccc(-n2c(C)nc3ccc(N4CCCNC4=O)cc3c2=O)c1`: 99.4%. Next, `O=C(Nc1ccc(Oc2ccc(Nc3nc4ccccc4s3)cc2)cc1)Nc1ccc(Cl)c(C(F)(F)F)c1`: 4.56% (active); `Cn1cc(-c2nc(-c3c[nH]c4ncccc34)cs2)c2ccccc21`: -19% (active).

For the compound `Cc1ccc(/C=C2\CN(C(=O)OC(C)(C)C)C/C(=C\c3ccc(C)cc3)C2=O)cc1`, the growth is 56.2%. For `CCOC(=O)c1c(C)oc2ncnc(N3CCN(C(=O)COc4ccc(SC)cc4)CC3)c12`, the growth was 81.9%. To `N#Cc1ccc(Oc2ccc3ccc(=O)oc3c2)cc1` belongs 93.4%.

`COc1cc(C(=O)/C=C/c2c[nH]c3ccccc23)cc(OC)c1OC`: the growth was -5.45% (active). For the compound `COc1ccc2c(c1)Nc1ccccc1S2`, the growth was 104%. In the case of `C=C1C(=O)O[C@H]2[C@H]1CC/C(COC(=O)/C=C\C(=O)NCc1ccc(Cn3c(=O)sn(CCCI)c3=O)cc1)=C\CC[C@@]1(C)O[C@@H]21`, the growth was -82.1% (active).

Consider `C=CCN(C)C`, for which the growth is 102%. Next, `CCOC(=O)/C=C/c1ccc([N+](=O)[O-])o1`: 53.6%.

For the origin of these results see PubChem BioAssay (NCI).
